# PubChem BioAssay (NCATS)
# Results filed as inconclusive are left out. Values without a mark were called inactive. Active and inactive are the calls of the source. Calls follow the shape of the dose curve; as a rule, active = well fitted cell-killing curve with a large enough effect; inconclusive = small, poorly fitted or top-dose-only effect, or effect the other way; inactive = no such curve, though single readings can be large or run the other way.
# Assay: Quantitative High-Throughput drug screen in 47 multiple myeloma cell lines against the NCATS MIPE library collection: L363_DSMZ cell viability assay (AID 1918984)
# Conditions: L363 myeloma viability, CellTiter-Glo ATP luminescence, 48 h; series mostly up to 45.8 µM; viability (% of control): at the top concentration
# Procedure, shortened: (§1)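 MIPE 4.0 approved/investigational drugs; 500 cells/well; 48 h 37 °C humidified 5% CO2; CTG luminescence readout; DMSO = 100%, media = 0% viability.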
# Also: nearly all actives have a fitted effect of over 40% in size.
# Potency is read from the fitted curve at half-maximal effect.
SMILES,viability (% of control),Potency
COc1cc2c(cc1OC)CN(CCc1ccc(NC(=O)c3cc(OC)c(OC)cc3NC(=O)c3cnc4ccccc4c3)cc1)CC2,119%,
c1cc(-c2sc(-c3ccncc3)c(-c3ccncc3)c2-c2ccncc2)ccn1,,3.32 µM (active)
Cc1c(O)cccc1C(=O)N[C@@H](CSc1ccccc1)[C@H](O)CN1C[C@H]2CCCC[C@@H]2C[C@@H]1C(=O)NC(C)(C)C,,20.9 µM (active)
CCn1cc(C(=O)O)c(=O)c2ccc(C)nc21,100%,
CC(C)(C)OC(=O)N[C@H]1CCCCCC=C[C@@H]2C[C@@]2(C(=O)NS(=O)(=O)C2CC2)NC(=O)[C@@H]2C[C@@H](OC(=O)N3Cc4cccc(F)c4C3)CN2C1=O,79.2%,
COc1ccc(-c2nc(N3CCOCC3)c3sc(CN(C)c4ncc(C(=O)NO)cn4)cc3n2)cn1,,0.001 µM (active)
NC(=O)NN=Cc1ccc([N+](=O)[O-])o1,,23.5 µM (active)
CN1CCN(CCOc2cc(OC3CCOCC3)c3c(Nc4c(Cl)ccc5c4OCO5)ncnc3c2)CC1,,14.8 µM (active)
Nc1ncnc2c1nc(Cl)n2[C@@H]1O[C@H](CO)[C@@H](O)[C@@H]1O,,20.9 µM (active)
O=C(NOCC(O)CO)c1cc(Br)c(F)c(F)c1Nc1ccc(I)cc1F (stereo not given),96.7%,
CC(C)C(C)C=CC(C)C1CCC2C3=CC=C4CC(O)CCC4(C)C3CCC21C (stereo not given),104%,
NC1CCC(Nc2nc(Nc3ccc(C(=O)N4CCCCC4)cc3)c3ncn(-c4cccc(F)c4)c3n2)CC1 (stereo not given),99.5%,
C=C1C(=O)OC(CCCCCCCC)C1C(=O)O (stereo not given),110%,
CN(C)Cc1ccc(-c2nc3cccc4c3n2CCNC4=O)cc1,,18.7 µM (active)
O=c1[nH]cnc2c1ncn2[C@H]1CC[C@@H](CO)O1,146%,
Cc1cc(OCCCc2c(C(=O)O)n(Cc3cccnc3)c3c(-c4c(COc5ccc(N6CCN([S+](C)(=O)[O-])CC6)cc5)nn(C)c4C)cccc23)cc(C)c1Cl,76.1%,
CCCCCNC(=O)N1CCC(CN(Cc2ccc(Cl)cc2)Cc2ccc([N+](=O)[O-])s2)C1 (stereo not given),,20.9 µM (active)
Cc1nnc(C(C)C)n1C1C[C@H]2CC[C@@H](C1)N2CC[C@H](NC(=O)C1CCC(F)(F)CC1)c1ccccc1 (stereo not given in full),79%,
Cc1ccc(F)c(NC(=O)Nc2ccc(-c3cccc4[nH]nc(N)c34)cc2)c1,,4.18 µM (active)
O=C(O)C(O)Cc1ccc(O)c(O)c1 (stereo not given),86.9%,

# Assay: Quantitative High-Throughput drug screen in 47 multiple myeloma cell lines against the NCATS MIPE library collection: KMS34_JCRB cell viability assay (AID 1918985)
# Conditions: KMS34 myeloma viability, CellTiter-Glo ATP luminescence, 48 h; series mostly up to 45.8 µM; viability, percent of control: at the top concentration
# Procedure, shortened: as §1
SMILES,Potency,"viability, percent of control"
CCC(=O)NC[C@H](Cc1ccc(OCCc2nc(-c3ccccc3)oc2C)cc1)NC(C)=CC(=O)c1ccc(C(F)(F)F)cc1,23.5 µM (active),
COc1cc2c(cc1OC)CN(CCc1ccc(NC(=O)c3cc(OC)c(OC)cc3NC(=O)c3cnc4ccccc4c3)cc1)CC2,,92%
COc1cccc([C@@H](C)NCCCc2ccccc2Cl)c1,,128%
c1cc(-c2sc(-c3ccncc3)c(-c3ccncc3)c2-c2ccncc2)ccn1,,102%
Cc1c(O)cccc1C(=O)N[C@@H](CSc1ccccc1)[C@H](O)CN1C[C@H]2CCCC[C@@H]2C[C@@H]1C(=O)NC(C)(C)C,18.7 µM (active),
CCn1cc(C(=O)O)c(=O)c2ccc(C)nc21,,113%
CC(C)(C)OC(=O)N[C@H]1CCCCCC=C[C@@H]2C[C@@]2(C(=O)NS(=O)(=O)C2CC2)NC(=O)[C@@H]2C[C@@H](OC(=O)N3Cc4cccc(F)c4C3)CN2C1=O,,97%
N[C@@]1(C(=O)O)CS(=O)(=O)[C@H]2[C@H](C(=O)O)[C@H]21,,101%
C[C@]12CCC3c4ccc(O)cc4CCC3C1CCC2=O (stereo not given in full),10.5 µM (active),
CC(C)=CC[C@@H](O)C1=CC(=O)c2c(O)ccc(O)c2C1=O,1.05 µM (active),
NC(=O)NN=Cc1ccc([N+](=O)[O-])o1,,92.5%
CCOC1OC(=O)C[C@H]1NC(=O)[C@@H]1CCCN1C(=O)[C@@H](NC(=O)c1ccc(N)c(Cl)c1)C(C)(C)C (stereo not given in full),,86.8%
Nc1ncnc2c1nc(Cl)n2[C@@H]1O[C@H](CO)[C@@H](O)[C@@H]1O,11.8 µM (active),
CC(C)C(C)C=CC(C)C1CCC2C3=CC=C4CC(O)CCC4(C)C3CCC21C (stereo not given),,115%
CC1(C)CCC2=C(O1)c1ccccc1C(=O)C2=O,13.2 µM (active),
O=C(O)C(O)Cc1ccc(O)c(O)c1 (stereo not given),18.7 µM (active),
COc1ccc(-c2coc3cc(O)cc(O)c3c2=O)cc1,,110%
Cc1ccc([C@@H]2O[C@H](CO)[C@@H](O)[C@H](O)[C@@H]2O)cc1Cc1ccc(-c2ccc(F)cc2)s1,23.5 µM (active),
OC[C@H]1O[C@@H](Oc2cc(O)cc(C=Cc3ccc(O)cc3)c2)[C@H](O)[C@@H](O)[C@H]1O,,103%
CC[C@@]1(O)C[C@H](O[C@H]2C[C@H](N(C)C)[C@H](O[C@H]3C[C@H](O)[C@H](O[C@H]4CCC(=O)[C@H](C)O4)[C@H](C)O3)[C@H](C)O2)c2c(cc3c(c2O)C(=O)c2c(O)cccc2C3=O)[C@@H]1C(=O)OC,2.09 µM (active),
